Source: PubChem BioAssay
Sampled rows, rich in hits. Any-hit rate of the full collection: about 2.5%.
Mcl-1 Bim block = inhibitors of Bim-Mcl-1 interaction, human | Bead-based flow cytometry, Bim peptide-Mcl-1 binding | inhibition, % at 10 µM | Q07820 | 0.1% of 190,000 active; in the data active means inhibition above about 40%
Target sequence (Q07820 whole entry, looked up): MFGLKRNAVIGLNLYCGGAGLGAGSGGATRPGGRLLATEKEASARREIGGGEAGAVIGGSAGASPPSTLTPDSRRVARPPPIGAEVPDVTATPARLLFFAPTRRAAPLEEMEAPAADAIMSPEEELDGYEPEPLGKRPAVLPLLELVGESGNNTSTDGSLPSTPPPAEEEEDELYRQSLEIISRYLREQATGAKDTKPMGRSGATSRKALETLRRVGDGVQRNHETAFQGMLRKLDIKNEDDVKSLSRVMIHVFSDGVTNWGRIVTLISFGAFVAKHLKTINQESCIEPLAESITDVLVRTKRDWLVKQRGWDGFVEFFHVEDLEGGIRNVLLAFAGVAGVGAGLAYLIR
Mcl1 Noxa PPI = Mcl-1/Noxa interaction inhibition; Q07820; TR-FRET Mcl-1/Noxa peptide binding, 2 h; inhibition, % at 21.7 µM; 1.5% of 220,000 active; AID 1022;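 active means compounds that cut the protein-peptide binding signal by more than 50% relative to plate controls in a single-dose test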;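 further: His-tagged Mcl-1 with rhodamine Noxa BH3 peptide and terbium anti-His antibody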
MCL1-BIM inh = disrupts human MCL1 binding to BIM-BH3 peptide. GST-MCL1 / FITC-Bim-BH3 fluorescence polarization. inhibition, % at 10.9 µM. 0.68% of 320,000 active;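 active means inhibition above the mean inhibition of all tested compounds plus 3 SD, set per campaign, cut at about 40% in these data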;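 further: higher means more loss of mP so more displacement of Bim peptide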
14-3-3 Bad inh = disrupts binding of bovine 14-3-3 zeta to phospho-Bad peptide; TR-FRET 14-3-3zeta/Dy647-pBad peptide displacement, 1 h; AID 781; inhibition, % at 21.7 µM; P63103; 0.71% of 220,000 active;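 active means inhibition above about 70%, limit read from the data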
Mcl1-Bid inh = Mcl-1/Bid interaction inhibition. Q07820. TR-FRET Mcl-1/Bid-Dy647 peptide binding, 1536-well. inhibition, % at 21.7 µM. 0.97% of 220,000 active. AID 1021;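 active means compounds that cut the binding signal by more than half at the single screening dose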;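 further: His-tagged Mcl-1 with europium anti-His antibody binding Bid BH3 peptide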
Bcl-xL conf = Bcl-xL (human) inhibition, MCL1 counter-screen confirmation; shares compounds with MCL1-BIM inh; GST-Bcl-xL / FITC-Bim BH3 peptide FP binding; inhibition, % at 10.9 µM; 54% of 1,700 active; AID 2166;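 active means inhibition above a cutoff equal to the mean inhibition of all tested compounds plus 3 SD, cut at about 30% in these data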
MCL1 inh confirm = confirmation of human MCL1 and BIM-BH3 interaction inhibitors; 61% of 1,700 active; GST-MCL1 / FITC-Bim-BH3 fluorescence polarization; AID 2168; inhibition, % at 10.9 µM; shares compounds with MCL1-BIM inh;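 active means inhibition above the average of all tested compounds plus 3 SD, cut at about 40% in these data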
Hits are given with their value; i = inactive; nt = no result given; + = active, no number.

SMILES	Mcl-1 Bim block	Mcl1 Noxa PPI	MCL1-BIM inh	14-3-3 Bad inh	Mcl1-Bid inh	Bcl-xL conf	MCL1 inh confirm
CCN(CC)Cc1c[nH]c2ccccc12	i	i	i	i	i	nt	nt
O=C1NC(=O)C(=Cc2ccc(Oc3ccc([N+](=O)[O-])cc3)cc2)C(=O)N1	i	i	i	i	i	nt	nt
C=CCN1CCc2cccc3c2[C@H]1Cc1ccc(O)c(O)c1-3	nt	nt	43	nt	nt	33	67
COC(=O)[C@@]1(C#N)[C@@H]2C=CC(C(C)=O)=CN2[C@@H](C(N)=O)[C@@H]1c1ccc(F)cc1	nt	i	81	i	i	149	189
O=C1NC(=O)N(Cc2ccco2)C(=O)/C1=C/c1ccc(-c2cccc([N+](=O)[O-])c2)o1	i	93	43	i	i	i	62
CN1C(=O)c2ccccc2Sc2ccc(C(=O)N3CCC4(CC3)OCCO4)cc21	i	i	i	i	i	nt	nt
O=c1[nH]c(=O)n(-c2cccc(F)c2)c(O)c1/C=C1\C=Nc2ccccc21	nt	nt	199	nt	nt	154	177
CCN1/C(=C\C=C\C2=[N+](CC)c3ccccc3C2(C)C)C(C)(C)c2ccccc21	i	i	+	i	i	+	+
O=C1NC(=S)NC(=O)C1=Cc1ccc2c(c1)CCN2CCCCl	nt	100	74	i	i	i	i
CC1=C[C@@H]2c3cccc4[nH]cc(c34)C[C@H]2N(C)C1	nt	nt	+	nt	nt	141	163
CN(C)[C@@H]1C(=O)C(C(N)=O)=C(O)[C@@]2(O)C(=O)C3=C(O)c4c(O)ccc(Cl)c4[C@@](C)(O)[C@H]3C[C@@H]12	nt	nt	i	nt	nt	nt	nt
Cc1ccc(/C=C2/Sc3ccc(C(=O)N4CCC5(CC4)OCCO5)cc3NC2=O)cc1	nt	nt	125	nt	nt	108	131
C=CCN1CC[C@]23c4c5ccc(O)c4O[C@H]2C(=O)CC[C@@]3(O)[C@H]1C5	i	i	i	i	i	nt	nt
CCOC(=O)c1nsnc1NCCCl	i	i	i	i	i	nt	nt
CC1=NCCc2c1[nH]c1cc(O)ccc21	nt	nt	+	nt	nt	+	+
CN(C)[C@@H]1C(=O)C(C(N)=O)=C(O)[C@@]2(O)C(=O)C3=C(O)c4c(O)cccc4[C@@](C)(O)C3C[C@@H]12 (stereo not given in full)	nt	nt	51	nt	nt	i	i
C[N+]1(CC(COCc2ccccc2)OC(=O)Cc2ccccc2)CCOCC1 (stereo not given)	i	i	i	i	i	nt	nt
C=CC1CN2CCC1CC2[C@@H](OC(=O)c1ccc(OC)cc1)c1ccnc2ccccc12 (stereo not given in full)	i	i	i	i	i	nt	nt
Cc1cc(/C=C2\C(=O)NC(=O)N(Cc3ccccc3)C2=O)c(C)n1C1CC1	i	i	67	i	i	i	i
COc1ccc2c3c([nH]c2c1)C(C)=NCC3	i	i	i	i	i	nt	nt
CCCCCc1cc(O)c2c3c(c(=O)oc2c1)CN(C)CC3	i	i	i	i	i	nt	nt
COC(=O)C1=C(c2ccc(C(C)=O)cc2)C[C@@H]2CC[C@H]1N2C(=O)N1CCC(O)(c2ccc(Cl)cc2)CC1	nt	nt	i	nt	nt	nt	nt
Nc1c2c(nc3ccccc13)CCN(Cc1ccccc1)C2	nt	nt	+	nt	nt	72	101
COc1ccccc1N1CCN(Cc2cnc(-c3ccccc3)[nH]2)CC1	nt	i	i	i	i	nt	nt
C=CCN1C(=O)NC(=O)/C(=C\c2ccc(-c3ccccc3[N+](=O)[O-])o2)C1=O	i	i	i	i	i	nt	nt
O=C(N/N=C/c1c(O)n(Cc2ccc(F)cc2)c(=O)[nH]c1=O)c1ccccc1O	i	i	i	i	i	nt	nt
